# From PubChem
# TRHR ag: qHTS for Small Molecule Agonists and Allosteric Enhancers of Human TRH Receptor: Primary Screen for Agonists | Thyrotropin-releasing hormone receptor (Homo sapiens), P34981 | TRHR cells, calcium flux fluo-8, FDSS agonist mode | activation, % at 2 µM | hit rate 0.18% among 360,000; further: 0% is about no effect
#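 Agonist-mode FDSS calcium read (Ex 480/Em 530, 1 s cycles) in 1536-well TRHR cells with fluo-8 dye, after 10-cycle baseline and 23 nL compound addition; TRH at EC20 (10 nM final) added afterwards for the enhancer phase.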
# D1 antagonist: Antagonist of Human D 1 Dopamine Receptor: qHTS; HEK293 TREx D1 cells, calcium flux, dopamine EC80; active compounds read low; D(1A) dopamine receptor (Homo sapiens), P21728; AID 504652, 2011; activity change, negative = inhibition, % at 10 µM; hit rate 3.2% among 360,000; in the data active means activity change below about -30%; further: on the % scale 0 is the no-effect control and ±100 the full control effect
# Target sequence (P21728 whole entry, looked up): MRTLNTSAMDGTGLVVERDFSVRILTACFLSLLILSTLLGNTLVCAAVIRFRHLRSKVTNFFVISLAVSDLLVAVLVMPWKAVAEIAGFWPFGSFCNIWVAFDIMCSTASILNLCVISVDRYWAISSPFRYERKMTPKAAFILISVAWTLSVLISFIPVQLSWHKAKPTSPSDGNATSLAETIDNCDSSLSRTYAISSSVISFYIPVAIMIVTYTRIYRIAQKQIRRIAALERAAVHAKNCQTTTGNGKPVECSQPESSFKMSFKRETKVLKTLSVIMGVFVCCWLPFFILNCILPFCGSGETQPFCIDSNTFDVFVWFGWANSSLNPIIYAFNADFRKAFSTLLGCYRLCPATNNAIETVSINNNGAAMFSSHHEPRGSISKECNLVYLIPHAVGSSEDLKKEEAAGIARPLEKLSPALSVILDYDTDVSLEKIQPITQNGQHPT
#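 HEK293 T-REx cells expressing inducible, force-coupled D1 receptor; no-wash Ca dye, 30–90 min RT. Cmpd → 180 s read at 1 Hz → EC80 DA → 180 s read.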
# D1 agonist: Allosteric Agonists of the Human D1 Dopamine Receptor: qHTS. hit rate 1% among 360,000. activation, % at 2 µM. AID 504660, 2011. HEK293 T-REx D1 cells, calcium flux, agonist mode. D(1A) dopamine receptor (Homo sapiens), P21728; further: 0% is about no effect
#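 Tetracycline-induced HEK293 TREx D1 cells, force-coupled to calcium signalling, were dye-loaded with a no-wash calcium kit. Compound was pin-added after a 10 s baseline. Fluorescence was read kinetically at 1 cycle/s for 180 s, with calcium rises flagged as agonism.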
# TRHR enhancer: qHTS for Small Molecule Agonists and Allosteric Enhancers of Human TRH Receptor: Primary Screen for Enhancers; hit rate 0.66% among 360,000; TRHR cells, fluo-8 calcium fluorescence, EC20 TRH enhancement; Thyrotropin-releasing hormone receptor (Homo sapiens), P34981; AID 493056, 2011; enhancement, % at 2 µM; in the data active means enhancement above about 30%; further: 0% is about no effect
#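 Enhancer read-out: after compound pinning and an initial kinetic agonist-mode read, an EC20 of TRH (10 nM final) was injected and fluo-8 calcium signal (Ex 480/Em 530) followed at 1 s/cycle for 100 cycles in TRHR-expressing cells.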
# D1 potentiator: Potentiators of Human D1 Dopamine Receptor: qHTS | D(1A) dopamine receptor (Homo sapiens), P21728 | HEK293 TREx D1 cells, calcium flux, dopamine EC20 potentiation | potentiation, % at 10 µM | hit rate 0.036% among 360,000; in the data active means potentiation above about 30%; further: 0% is about no effect
# An asterisk follows results filed as active; / = no result shown. The list is not random: actives were taken first. Their share in the collection is about 4.6%. Unless noted, no stated cut-off is given here; in the data, active means activation above about 30%; inactive means the rest.
SMILES,TRHR ag,D1 antagonist,D1 agonist,TRHR enhancer,D1 potentiator
CCn1c(SCC(=O)N(C)c2ccccc2)nc2c([nH]c3ccccc32)c1=O,-2,-37*,1,-1,-6
Cc1nn(CC(=O)Nc2cc(F)ccc2F)c(=O)c2cccn12,0,-1,5,0,-1
Cc1cccc(N(C(=O)c2csnn2)C(C(=O)NC2CCCC2)c2ccncc2)c1 (stereo not given),-1,6,0,20,-3
CCN(CC)CCNC(=O)Cn1ncc2c([nH]c3ccccc32)c1=O,0,-1,1,5,0
COc1cc(OC)c2c(C)cc(=O)oc2c1C(CCN1CCOCC1)c1ccc2c(c1)OCO2 (stereo not given),0,-68*,11,-1,-9
Cc1oc(-c2ccc(C(=O)NCc3ccc(F)cc3)cc2)nc1CS(=O)c1ccccc1 (stereo not given),0,0,1,-2,0
Cc1ccc(-n2nc(C(=O)N(C)c3ccccc3Cl)c3c4ccccc4n(C)c3c2=O)cc1,56*,12,2,8,4
Cc1ccccc1C(=O)Nc1ccc(C(=O)NNC(=O)CCCOc2ccc(Cl)cc2Cl)cc1,0,-39*,3,2,-4
CCN(CC)C(=O)C1CCCN(c2ccccc2[N+](=O)[O-])C1 (stereo not given),-1,-6,8,37*,-8
Cc1oc2cc(O)ccc2c(=O)c1Oc1ccc2ccccc2c1,0,-37*,5,-5,-1
Cc1cccc(C(=O)NC2(C(F)(F)F)N=C(c3ccccc3)N(Cc3ccccc3)C2=O)c1 (stereo not given),-1,2,5,3,-5
CCCNC(=O)c1ccc(-n2c(-c3ccccc3)cc3c2CCCCC3)cc1,1,-19,11,-7,-3
O=C(NCc1cccnc1)c1ccc(Br)o1,0,-32*,0,1,-6
Cc1cc(C)cc(-n2ccnc2SCC(=O)Nc2cccc3ccccc23)c1,0,0,4,1,-2
CCCCCNc1nc2c(-c3ccccc3)nnn2c2ccccc12,0,1,0,2,-2
COc1ccc(NC(=O)c2cn3c4c(ccc(Cl)c4c2=O)OC(C)C3)cc1OC (stereo not given),-1,16,3,50*,8
CCOc1ccccc1NC(=O)CSc1nnc2[nH]c(=O)cc(-c3ccccc3)n12,-1,/,-4,14,3
COC(=O)c1ccc(OCC(O)CN2C(=O)c3ccccc3S2(=O)=O)cc1 (stereo not given),0,-40*,6,0,-2
CC(=O)c1ccc(S(=O)(=O)NC2CC(=O)N(c3ccc(C)c(C)c3)C2)cc1 (stereo not given),1,-31*,28,-4,-2
CCN(Cc1ccc(OC)c(F)c1)C(=O)/C=C/c1ccc(S(=O)(=O)N2CCOCC2)cc1,-1,-41*,7,2,-6
CN(Cc1ccccc1)S(=O)(=O)c1ccc(NS(=O)(=O)Cc2ccccc2)cc1,0,-34*,4,1,0
Cc1ccc(S(=O)(=O)c2cn(Cc3cccc(C)c3)c3cc4c(cc3c2=O)OCO4)cc1,-1,-9,15,7,-4
Cc1ccc(-n2nc3c(=O)n(CC(=O)NCC(C)c4ccccc4)nc(C)c3c2C)cc1 (stereo not given),-1,-25,-1,-4,-2
CN(C(=O)COC(=O)c1ccc(-c2ccc(O)cc2)cc1)C1CCS(=O)(=O)C1 (stereo not given),0,-46*,4,3,-4
Cc1cc(C(=O)N2CC=C(c3ccccc3)CC2)c2ccccc2n1,0,-41*,2,0,-3
SMILES,TRHR ag,D1 antagonist,D1 agonist,TRHR enhancer,D1 potentiator
Cc1ccc(OCCSc2nc3ccccc3n2CC(=O)N2CCOCC2)cc1C,0,-13,4,2,-2
CC(=O)c1ccc(NC(=O)c2nc(-c3ccc(Cl)cc3)n3c2CCCCC3)cc1,0,16,4,-19,-3
CC(C)(C)C(=O)NCC(c1ccc2c(c1)OCO2)N1CCOCC1 (stereo not given),0,-16,2,-3,-2
Cc1ccccc1CSc1ncc(Cl)c(C(=O)Nc2nc3ccc(F)cc3s2)n1,0,7,2,-3,1
Cc1cc(C(=O)C(C)OC(=O)C2=NNC(=O)CC2)c(C)n1-c1ccc(OC(F)F)cc1 (stereo not given),0,-11,7,3,-6
NC(=O)OCC(COC(N)=O)c1ccccc1,-2,-39*,1,-5,4
